# Laboratory results: publication PMC7862700, “An all-to-all approach to the identification of sequence-specific readers for epigenetic DNA modifications on cytosine”
# Tests used:
# Test in all cases: DAPPL (digital affinity profiling via proximity ligation, sequencing); 10 mM Tris-HCl pH 7.5, 50 mM NaCl, 1 mM DTT, 4% glycerol, room temperature, 30 min; GST-TFs on glutathione beads, 16-mer random dsDNA library, 0.1% formaldehyde crosslink after washing; high values mean tight binding
# FEV = molecular target: T1, FEV (Homo sapiens, UniProt Q99581 1-238); settings: protein: recombinant; tags: N-terminal GST; dsDNA, one strand shown
# T1 sequence: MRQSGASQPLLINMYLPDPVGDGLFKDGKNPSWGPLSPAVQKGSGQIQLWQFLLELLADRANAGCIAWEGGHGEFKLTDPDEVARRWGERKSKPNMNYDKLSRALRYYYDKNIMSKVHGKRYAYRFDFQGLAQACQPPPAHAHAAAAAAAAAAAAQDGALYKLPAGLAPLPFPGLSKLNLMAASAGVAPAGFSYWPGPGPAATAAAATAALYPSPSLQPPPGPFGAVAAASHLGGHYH
# Method in brief: (§1)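 Human transcription factors carrying a GST fusion were produced in yeast, bound to glutathione beads, tagged with DNA barcodes and pooled together with a tag-only sample. Each pool was held with 200 nmole of a random double-stranded 16-mer DNA library in Tris/NaCl/DTT/glycerol buffer for 30 min at room temperature, then washed, crosslinked in 0.1% formaldehyde, proximity-ligated with BsaI/T4 ligase (1 h, 37 °C), PCR-amplified and sequenced on an Illumina NextSeq500. Binding signal is the read frequency of each hexamer for a given factor divided by its frequency in the tag-only sample.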
# ETV5 = ETV5 (Homo sapiens, UniProt P41161 1-510); settings: protein: recombinant; tags: N-terminal GST; dsDNA, one strand shown
# Sequence of ETV5 (P41161 whole entry): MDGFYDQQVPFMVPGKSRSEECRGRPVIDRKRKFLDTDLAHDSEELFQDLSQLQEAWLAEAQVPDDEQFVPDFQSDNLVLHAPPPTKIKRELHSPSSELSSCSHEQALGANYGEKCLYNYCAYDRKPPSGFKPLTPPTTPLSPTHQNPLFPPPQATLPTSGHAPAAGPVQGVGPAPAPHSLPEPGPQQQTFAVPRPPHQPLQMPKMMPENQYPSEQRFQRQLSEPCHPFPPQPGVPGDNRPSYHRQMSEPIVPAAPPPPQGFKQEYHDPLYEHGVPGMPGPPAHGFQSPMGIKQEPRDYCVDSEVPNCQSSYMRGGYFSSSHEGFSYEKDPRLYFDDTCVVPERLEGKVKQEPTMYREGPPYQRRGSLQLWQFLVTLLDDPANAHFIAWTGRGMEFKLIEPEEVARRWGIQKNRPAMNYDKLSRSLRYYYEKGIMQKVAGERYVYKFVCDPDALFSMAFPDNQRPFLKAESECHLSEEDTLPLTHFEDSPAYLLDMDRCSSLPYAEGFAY
# Method in brief: as §1
# HSF1 = HSF1 (Homo sapiens, UniProt Q00613 1-529); settings: protein: recombinant; tags: N-terminal GST; chain copies: 3; dsDNA, one strand shown
# Sequence of HSF1 (Q00613 whole entry): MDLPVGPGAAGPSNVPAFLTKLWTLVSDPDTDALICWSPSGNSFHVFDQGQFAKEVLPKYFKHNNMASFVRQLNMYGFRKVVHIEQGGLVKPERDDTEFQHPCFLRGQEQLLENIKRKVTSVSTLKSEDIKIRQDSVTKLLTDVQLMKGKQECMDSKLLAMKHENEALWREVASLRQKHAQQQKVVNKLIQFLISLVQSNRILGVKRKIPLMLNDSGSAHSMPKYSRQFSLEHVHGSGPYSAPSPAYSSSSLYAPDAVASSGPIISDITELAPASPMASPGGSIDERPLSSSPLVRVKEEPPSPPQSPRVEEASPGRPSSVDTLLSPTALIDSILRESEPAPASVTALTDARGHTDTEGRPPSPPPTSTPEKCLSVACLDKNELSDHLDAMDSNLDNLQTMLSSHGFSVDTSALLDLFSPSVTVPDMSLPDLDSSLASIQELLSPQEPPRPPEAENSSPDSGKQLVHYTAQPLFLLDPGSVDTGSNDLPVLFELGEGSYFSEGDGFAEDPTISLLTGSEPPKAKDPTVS
# Method in brief: as §1
# ELF4 = ELF4 (Homo sapiens, UniProt Q99607 1-663); settings: protein: recombinant; tags: N-terminal GST; dsDNA, one strand shown
# Sequence of ELF4 (Q99607 whole entry): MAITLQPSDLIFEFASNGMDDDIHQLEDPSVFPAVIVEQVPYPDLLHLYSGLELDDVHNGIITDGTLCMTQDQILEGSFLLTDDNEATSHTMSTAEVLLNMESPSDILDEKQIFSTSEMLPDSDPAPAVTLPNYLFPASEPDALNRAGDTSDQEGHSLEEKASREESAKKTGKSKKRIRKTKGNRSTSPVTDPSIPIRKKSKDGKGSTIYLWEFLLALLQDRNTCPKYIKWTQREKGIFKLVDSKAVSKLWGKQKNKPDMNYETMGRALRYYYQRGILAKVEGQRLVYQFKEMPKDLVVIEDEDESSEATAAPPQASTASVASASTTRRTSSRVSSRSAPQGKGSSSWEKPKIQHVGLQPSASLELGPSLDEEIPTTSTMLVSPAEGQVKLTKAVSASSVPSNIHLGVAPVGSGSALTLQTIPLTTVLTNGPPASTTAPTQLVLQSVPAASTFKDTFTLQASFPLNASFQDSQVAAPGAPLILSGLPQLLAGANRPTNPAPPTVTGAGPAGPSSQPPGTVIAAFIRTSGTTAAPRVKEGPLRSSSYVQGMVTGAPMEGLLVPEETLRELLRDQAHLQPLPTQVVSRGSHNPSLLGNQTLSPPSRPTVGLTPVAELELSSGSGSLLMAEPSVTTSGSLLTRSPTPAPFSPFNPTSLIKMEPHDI
# Method in brief: as §1
# ELK4 = molecular target: T2, ELK4 (Homo sapiens, UniProt P28324-2 1-405); settings: protein: recombinant; tags: N-terminal GST; dsDNA, one strand shown
# T2 sequence: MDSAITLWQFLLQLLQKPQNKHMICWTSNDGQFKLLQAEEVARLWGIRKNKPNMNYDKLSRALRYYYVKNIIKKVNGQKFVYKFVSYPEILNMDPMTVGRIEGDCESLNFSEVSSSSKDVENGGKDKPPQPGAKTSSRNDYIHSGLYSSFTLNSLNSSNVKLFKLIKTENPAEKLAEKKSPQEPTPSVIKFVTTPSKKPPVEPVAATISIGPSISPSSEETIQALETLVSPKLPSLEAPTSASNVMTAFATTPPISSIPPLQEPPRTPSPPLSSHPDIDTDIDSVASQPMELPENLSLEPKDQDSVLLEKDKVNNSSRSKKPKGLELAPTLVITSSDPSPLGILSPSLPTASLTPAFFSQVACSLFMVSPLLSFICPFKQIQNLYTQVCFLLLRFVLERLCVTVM
# Method in brief: as §1
# CRX = CRX (Homo sapiens, UniProt O43186 1-299); settings: protein: recombinant; tags: N-terminal GST; dsDNA, one strand shown
# Sequence of CRX (O43186 whole entry): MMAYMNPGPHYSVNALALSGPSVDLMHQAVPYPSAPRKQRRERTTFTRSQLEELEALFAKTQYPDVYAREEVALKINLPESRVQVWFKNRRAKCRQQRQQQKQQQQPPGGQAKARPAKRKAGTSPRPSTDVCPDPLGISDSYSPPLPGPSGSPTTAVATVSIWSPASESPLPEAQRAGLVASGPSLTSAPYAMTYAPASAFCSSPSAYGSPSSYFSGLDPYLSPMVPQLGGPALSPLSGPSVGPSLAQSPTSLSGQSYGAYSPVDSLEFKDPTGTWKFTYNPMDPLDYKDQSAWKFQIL
# Method in brief: as §1
# ETV1 = ETV1 (Homo sapiens, UniProt P50549 1-477); settings: protein: recombinant; tags: N-terminal GST; dsDNA, one strand shown
# Sequence of ETV1 (P50549 whole entry): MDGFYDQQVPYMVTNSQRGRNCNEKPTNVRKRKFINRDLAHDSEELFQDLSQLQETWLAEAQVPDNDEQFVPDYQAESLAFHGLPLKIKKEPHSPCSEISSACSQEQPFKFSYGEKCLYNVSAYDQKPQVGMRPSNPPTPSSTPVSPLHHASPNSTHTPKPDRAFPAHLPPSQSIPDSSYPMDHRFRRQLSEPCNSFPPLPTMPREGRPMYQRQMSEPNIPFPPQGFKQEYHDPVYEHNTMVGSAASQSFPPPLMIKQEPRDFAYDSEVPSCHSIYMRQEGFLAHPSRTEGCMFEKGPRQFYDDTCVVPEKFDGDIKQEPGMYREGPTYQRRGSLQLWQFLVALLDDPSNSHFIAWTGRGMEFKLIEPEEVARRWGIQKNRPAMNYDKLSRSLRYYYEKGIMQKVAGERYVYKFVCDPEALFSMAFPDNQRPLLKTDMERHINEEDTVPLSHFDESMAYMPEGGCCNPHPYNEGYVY
# Method in brief: as §1
# ETV2 = molecular target: T3, ETV2 (Homo sapiens, UniProt O00321 1-342); settings: protein: recombinant; tags: N-terminal GST; dsDNA, one strand shown
# T3 sequence: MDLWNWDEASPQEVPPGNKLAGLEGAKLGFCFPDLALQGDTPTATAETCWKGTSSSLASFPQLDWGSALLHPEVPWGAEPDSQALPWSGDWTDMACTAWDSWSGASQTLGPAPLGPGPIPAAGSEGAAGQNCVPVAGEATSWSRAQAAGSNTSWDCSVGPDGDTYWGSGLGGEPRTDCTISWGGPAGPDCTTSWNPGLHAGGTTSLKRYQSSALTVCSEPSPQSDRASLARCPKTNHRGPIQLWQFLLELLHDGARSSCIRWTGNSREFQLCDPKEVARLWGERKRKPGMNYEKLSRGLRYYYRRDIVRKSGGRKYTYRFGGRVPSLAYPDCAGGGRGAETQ
# Method in brief: as §1
# ELF3 = molecular target: T4, ELF3 (Homo sapiens, UniProt P78545 1-371); settings: protein: recombinant; tags: N-terminal GST; dsDNA, one strand shown
# T4 sequence: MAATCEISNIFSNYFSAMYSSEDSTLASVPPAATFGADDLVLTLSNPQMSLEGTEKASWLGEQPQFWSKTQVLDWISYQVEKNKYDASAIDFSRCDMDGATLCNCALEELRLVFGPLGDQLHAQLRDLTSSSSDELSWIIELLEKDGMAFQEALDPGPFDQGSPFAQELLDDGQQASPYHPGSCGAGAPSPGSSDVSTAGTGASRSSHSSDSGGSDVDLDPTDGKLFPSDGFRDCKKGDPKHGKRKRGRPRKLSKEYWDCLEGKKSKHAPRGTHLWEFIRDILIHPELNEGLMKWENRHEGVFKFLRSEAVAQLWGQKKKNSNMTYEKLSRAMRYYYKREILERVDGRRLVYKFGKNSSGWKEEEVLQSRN
# Method in brief: as §1
# SPIC = molecular target: T5, SPIC (Homo sapiens, UniProt Q8N5J4 1-248); settings: protein: recombinant; tags: N-terminal GST; dsDNA, one strand shown
# T5 sequence: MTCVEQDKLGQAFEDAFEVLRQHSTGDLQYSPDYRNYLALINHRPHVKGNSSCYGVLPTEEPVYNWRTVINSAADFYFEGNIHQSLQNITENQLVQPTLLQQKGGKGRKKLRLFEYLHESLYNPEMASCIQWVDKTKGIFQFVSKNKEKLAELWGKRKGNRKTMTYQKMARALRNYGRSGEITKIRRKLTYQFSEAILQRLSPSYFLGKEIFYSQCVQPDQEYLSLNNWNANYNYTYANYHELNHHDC
# Method in brief: as §1
Sequence,binding signal (FEV),binding signal (ETV5),binding signal (HSF1),binding signal (ELF4),binding signal (ELK4),binding signal (CRX),binding signal (ETV1),binding signal (ETV2),binding signal (ELF3),binding signal (SPIC)
ATCGCA,"1.01 fold enrichment (6-mer frequency, TF over GST control)","1 fold enrichment (6-mer frequency, TF over GST control)","1.03 fold enrichment (6-mer frequency, TF over GST control)","1.12 fold enrichment (6-mer frequency, TF over GST control)","1.06 fold enrichment (6-mer frequency, TF over GST control)","1.17 fold enrichment (6-mer frequency, TF over GST control)","1.06 fold enrichment (6-mer frequency, TF over GST control)",–,–,–
AGACCT,"1.04 fold enrichment (6-mer frequency, TF over GST control)","1.04 fold enrichment (6-mer frequency, TF over GST control)","1.02 fold enrichment (6-mer frequency, TF over GST control)","1.12 fold enrichment (6-mer frequency, TF over GST control)","1.07 fold enrichment (6-mer frequency, TF over GST control)",–,"1.04 fold enrichment (6-mer frequency, TF over GST control)","1.2 fold enrichment (6-mer frequency, TF over GST control)","1.08 fold enrichment (6-mer frequency, TF over GST control)",–
TACACG,"1.12 fold enrichment (6-mer frequency, TF over GST control)","1.22 fold enrichment (6-mer frequency, TF over GST control)","1.04 fold enrichment (6-mer frequency, TF over GST control)","1.14 fold enrichment (6-mer frequency, TF over GST control)","1.21 fold enrichment (6-mer frequency, TF over GST control)","1.1 fold enrichment (6-mer frequency, TF over GST control)","1.16 fold enrichment (6-mer frequency, TF over GST control)",–,"1.15 fold enrichment (6-mer frequency, TF over GST control)",–
GTTATC,"1.05 fold enrichment (6-mer frequency, TF over GST control)","1.12 fold enrichment (6-mer frequency, TF over GST control)","1.03 fold enrichment (6-mer frequency, TF over GST control)","1.04 fold enrichment (6-mer frequency, TF over GST control)","1.22 fold enrichment (6-mer frequency, TF over GST control)","1.24 fold enrichment (6-mer frequency, TF over GST control)",–,"1.21 fold enrichment (6-mer frequency, TF over GST control)",–,–
TAGTGC,"1.02 fold enrichment (6-mer frequency, TF over GST control)","1.08 fold enrichment (6-mer frequency, TF over GST control)","1.02 fold enrichment (6-mer frequency, TF over GST control)",–,"1.04 fold enrichment (6-mer frequency, TF over GST control)","1.16 fold enrichment (6-mer frequency, TF over GST control)","1.09 fold enrichment (6-mer frequency, TF over GST control)","1.02 fold enrichment (6-mer frequency, TF over GST control)","1.03 fold enrichment (6-mer frequency, TF over GST control)",–
AGCATC,"1.07 fold enrichment (6-mer frequency, TF over GST control)","1.03 fold enrichment (6-mer frequency, TF over GST control)","1.02 fold enrichment (6-mer frequency, TF over GST control)","1.02 fold enrichment (6-mer frequency, TF over GST control)",–,–,"1.08 fold enrichment (6-mer frequency, TF over GST control)",–,–,–
CCAAAT,"1.08 fold enrichment (6-mer frequency, TF over GST control)","1.06 fold enrichment (6-mer frequency, TF over GST control)","1.02 fold enrichment (6-mer frequency, TF over GST control)","1.17 fold enrichment (6-mer frequency, TF over GST control)","1.04 fold enrichment (6-mer frequency, TF over GST control)","1.18 fold enrichment (6-mer frequency, TF over GST control)",–,–,"1.11 fold enrichment (6-mer frequency, TF over GST control)",–
AAGCGA,"1.04 fold enrichment (6-mer frequency, TF over GST control)","1.04 fold enrichment (6-mer frequency, TF over GST control)","1.04 fold enrichment (6-mer frequency, TF over GST control)","1.09 fold enrichment (6-mer frequency, TF over GST control)","1.06 fold enrichment (6-mer frequency, TF over GST control)","1.09 fold enrichment (6-mer frequency, TF over GST control)","1 fold enrichment (6-mer frequency, TF over GST control)",–,"1.08 fold enrichment (6-mer frequency, TF over GST control)",–
TACAAA,"1.11 fold enrichment (6-mer frequency, TF over GST control)","1.15 fold enrichment (6-mer frequency, TF over GST control)","1.12 fold enrichment (6-mer frequency, TF over GST control)","1.13 fold enrichment (6-mer frequency, TF over GST control)","1.09 fold enrichment (6-mer frequency, TF over GST control)","1.22 fold enrichment (6-mer frequency, TF over GST control)","1.14 fold enrichment (6-mer frequency, TF over GST control)","1.17 fold enrichment (6-mer frequency, TF over GST control)","1.06 fold enrichment (6-mer frequency, TF over GST control)",–
AATGGA,"1.09 fold enrichment (6-mer frequency, TF over GST control)","1.05 fold enrichment (6-mer frequency, TF over GST control)","1.12 fold enrichment (6-mer frequency, TF over GST control)","1.08 fold enrichment (6-mer frequency, TF over GST control)",–,–,"1.07 fold enrichment (6-mer frequency, TF over GST control)",–,"1.05 fold enrichment (6-mer frequency, TF over GST control)",–
AAAAGA,"1.07 fold enrichment (6-mer frequency, TF over GST control)","1.12 fold enrichment (6-mer frequency, TF over GST control)","1.43 fold enrichment (6-mer frequency, TF over GST control)","1.2 fold enrichment (6-mer frequency, TF over GST control)","1.2 fold enrichment (6-mer frequency, TF over GST control)","1.28 fold enrichment (6-mer frequency, TF over GST control)","1.14 fold enrichment (6-mer frequency, TF over GST control)","1.1 fold enrichment (6-mer frequency, TF over GST control)","1.17 fold enrichment (6-mer frequency, TF over GST control)",–
CAAGCA,"1.13 fold enrichment (6-mer frequency, TF over GST control)","1.17 fold enrichment (6-mer frequency, TF over GST control)","1.03 fold enrichment (6-mer frequency, TF over GST control)","1.16 fold enrichment (6-mer frequency, TF over GST control)","1.14 fold enrichment (6-mer frequency, TF over GST control)",–,"1.1 fold enrichment (6-mer frequency, TF over GST control)",–,"1.28 fold enrichment (6-mer frequency, TF over GST control)",–
GGCTTG,"1.01 fold enrichment (6-mer frequency, TF over GST control)","1.01 fold enrichment (6-mer frequency, TF over GST control)",–,"1.07 fold enrichment (6-mer frequency, TF over GST control)","1.12 fold enrichment (6-mer frequency, TF over GST control)","1.06 fold enrichment (6-mer frequency, TF over GST control)","1.08 fold enrichment (6-mer frequency, TF over GST control)","1.01 fold enrichment (6-mer frequency, TF over GST control)","1.11 fold enrichment (6-mer frequency, TF over GST control)","1.12 fold enrichment (6-mer frequency, TF over GST control)"
GGTGTT,"1 fold enrichment (6-mer frequency, TF over GST control)","1.09 fold enrichment (6-mer frequency, TF over GST control)",–,"1.09 fold enrichment (6-mer frequency, TF over GST control)","1.13 fold enrichment (6-mer frequency, TF over GST control)","1.01 fold enrichment (6-mer frequency, TF over GST control)","1.04 fold enrichment (6-mer frequency, TF over GST control)","1.13 fold enrichment (6-mer frequency, TF over GST control)","1.03 fold enrichment (6-mer frequency, TF over GST control)","1.09 fold enrichment (6-mer frequency, TF over GST control)"
ACCTTG,"1.12 fold enrichment (6-mer frequency, TF over GST control)","1.2 fold enrichment (6-mer frequency, TF over GST control)",–,"1.22 fold enrichment (6-mer frequency, TF over GST control)","1.21 fold enrichment (6-mer frequency, TF over GST control)","1.03 fold enrichment (6-mer frequency, TF over GST control)","1.21 fold enrichment (6-mer frequency, TF over GST control)","1.4 fold enrichment (6-mer frequency, TF over GST control)","1.29 fold enrichment (6-mer frequency, TF over GST control)","1.17 fold enrichment (6-mer frequency, TF over GST control)"
CGGTTT,"1.44 fold enrichment (6-mer frequency, TF over GST control)","1.21 fold enrichment (6-mer frequency, TF over GST control)",–,"1.21 fold enrichment (6-mer frequency, TF over GST control)","1.23 fold enrichment (6-mer frequency, TF over GST control)","1.05 fold enrichment (6-mer frequency, TF over GST control)","1.32 fold enrichment (6-mer frequency, TF over GST control)","1.11 fold enrichment (6-mer frequency, TF over GST control)","1.24 fold enrichment (6-mer frequency, TF over GST control)","1.23 fold enrichment (6-mer frequency, TF over GST control)"
